In PubChem BioAssay (NCI):
The panel holds about 83,000 compounds, 20% with a hit somewhere; the sample as a whole holds those more often.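 Single-dose data. Exposure time 48 hours. Values below 10 considered active.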 Activity calls are given as the source filed them.

How the values were obtained:
Assay in all cases: NCI-60 one-dose screen, 48 h (100 = growth as untreated, 0 = no growth, -100 = all killed)
Details in all cases: 10 µM unless noted
[1] = test system: T-47D breast
[2] = test system: BT-549 breast
[3] = test system: MDA-MB-435 melanoma
[4] = test system: SW-620 colon
[5] = test system: MCF7 breast
[6] = test system: HCT-116 colon
[7] = test system: HCC-2998 colon
[8] = test system: KM12 colon

Measured: growth

O=C(/C=C/c1c(Cl)nc2sccn12)c1ccc(F)c(F)c1
inactive: [1] 50.3% | [2] 71.6% | [3] 82.6% | [4] 77.3% | [5] 45.2% | [6] 69.5% | [7] 85.6% | [8] 83%

O=C1NC(=Nc2ccc(Cl)cc2)S/C1=C\c1cn(-c2ccccc2)nc1-c1ccccc1
inactive: [1] 47.4% | [2] 84.3% | [3] 90.1% | [4] 75.2% | [5] 69.1% | [6] 63.8% | [7] 100% | [8] 97.5%

CC1=C([Se]CC(OC(=O)CC[Se]c2ccccc2)C(=O)NCCCCCC(=O)OCc2ccccc2)C(=O)c2ccccc2C1=O (configuration not stated)
inactive: [1] 56% | [2] 39.9% | [3] 20% | [4] 104% | [5] 30.2% | [7] 72%
active: [6] -3.51% | [8] 9.71%

Fc1ccc(CNc2c3ccccc3nc3ccccc23)cc1F
inactive: [1] 47.9% | [2] 68.2% | [3] 49.2% | [4] 23.7% | [5] 12.9% | [8] 53.3%
active: [6] 8.18% | [7] 2.15%

Cc1c(C(=O)OC(=NC2CCCCC2)NC2CCCCC2)sc2c1c(=O)nc1c(C#N)n[nH]n12
inactive: [1] 109% | [2] 121% | [3] 117% | [4] 107% | [5] 103% | [6] 104% | [7] 100% | [8] 110%

CC1(C)OC2C(CO[Si](C)(C)C(C)(C)C)OC(n3c(I)c(C#C[Si](C)(C)C)c(=O)[nH]c3=O)C2O1 (configuration not stated)
active: [4] -43% | [7] -51%
inactive: [1] 96.2% | [2] 118% | [3] 83% | [5] 106% | [6] 71% | [8] 107%

O=C(CCCCCCN1CC(=O)N2[C@@H](c3ccccc3Cl)c3[nH]c4ccccc4c3C[C@H]2C1=O)NO
inactive: [1] 28.3% | [2] 76.8% | [3] 59.3% | [4] 49.1% | [5] 44% | [6] 34.2% | [7] 69.6% | [8] 74.8%

CN(C)c1ccc(/C=C/C(=O)c2cccc(Nc3nc(Nc4ccccc4)nc(Nc4ccccc4)n3)c2)cc1
inactive: [1] 81.4% | [2] 99.3% | [3] 101% | [4] 103% | [5] 75.1% | [6] 83.2% | [7] 64.5% | [8] 99.8%

CCOC(=O)c1c2ncccc2n2c(=O)n(-c3ccccc3C)nnc12
inactive: [1] 89.9% | [2] 104% | [3] 116% | [4] 117% | [5] 77.5% | [6] 92.6% | [7] 106% | [8] 119%

Cc1ccccc1NC(=O)N/C(N)=N/c1nc(-c2cccc([N+](=O)[O-])c2)cs1
inactive: [1] 35.7% | [2] 51% | [4] 31.1% | [5] 22.4% | [6] 20.6% | [7] 39.6% | [8] 31.2%
active: [3] -19.7%

CCCCCCCOc1c(OC)cc(C2CC(=O)Nc3c2c(C)nn3-c2nc3ccccc3[nH]2)cc1OC (configuration not stated)
active: [2] 6.89% | [3] -27.6% | [4] 3.05% | [5] 6.22% | [6] 4.4% | [8] 1.11%
inactive: [1] 11.8% | [7] 79.2%

C=CCn1c(C)nc2cc(Nc3nc(N4CCCC4)nc4ccccc34)ccc21
inactive: [1] 105% | [2] 96.9% | [3] 92.4% | [4] 75% | [5] 61.9% | [6] 19.6% | [7] 23.3% | [8] 70.1%

COc1cc(/C=C/C(=O)c2ccc(Nc3nc(Nc4ccc(F)cc4)nc(Nc4ccc(Cl)cc4)n3)cc2)cc(OC)c1OC
active: [7] -1.48%
inactive: [1] 61.9% | [2] 54.8% | [3] 69.3% | [4] 35.3% | [5] 28.5% | [6] 22.9% | [8] 56%

O=C(Nc1ccc(Cl)cc1)Nc1ccc(Cl)c(C(F)(F)F)c1
active: [1] -5.38% | [3] -5.12% | [4] 5.74% | [5] 9.91% | [6] 2.77% | [7] -34.8% | [8] 3%
inactive: [2] 14.4%

Cn1cc2c(c1)-c1nc(Nc3ccccc3)ncc1CC2
inactive: [1] 40.7% | [2] 32.1% | [3] 70.3% | [4] 52.1% | [5] 25.2% | [6] 35.4% | [7] 50.7% | [8] 11.9%

COc1ccc(NC(=O)CSc2nc(C)c(C(C)=O)n2-c2ccc(Cl)cc2)cc1
inactive: [1] 80.5% | [2] 80.4% | [3] 89% | [4] 96.1% | [5] 92.9% | [6] 81.3% | [7] 90.3% | [8] 95.5%

CN(c1ccccc1)c1ccc2c(c1)OCCC21CC1Nc1cnccc1C(=O)O (configuration not stated)
inactive: [1] 72.6% | [2] 64.8% | [3] 82.6% | [4] 80.2% | [5] 65.8% | [6] 33% | [7] 68.2% | [8] 64.2%

CNc1ccc(NC)c2c1C(=O)c1ccccc1C2=O
inactive: [1] 37.3% | [2] 75.7% | [3] 110% | [4] 92.4% | [5] 16% | [6] 78% | [7] 72.3% | [8] 64.4%

O=C(Nc1cccc(Oc2nnc(Cl)c3ccccc23)c1)Nc1ccc(Cl)c(C(F)(F)F)c1
active: [1] -24.6% | [2] -37.2% | [3] -78.4% | [4] -62.9% | [5] -35.6% | [6] -71.6% | [7] -86.5% | [8] -60.1%

O=C(NCCCNc1cc(-c2cn(-c3ccccc3)nc2-c2cccc(O)c2)ccn1)c1ccc(F)cc1
active: [1] -10.8% | [2] -6.04% | [3] -67.7% | [4] 5.38% | [7] -60%
inactive: [5] 13.7% | [6] 10.8% | [8] 12%

CC1(C)CC[C@]2(C(=O)N3CCOCC3)CC[C@]3(C)C(=CC[C@@H]4[C@@]5(C)CC[C@H](OC(=O)c6cccnc6)C(C)(C)[C@@H]5CC[C@]43C)[C@@H]2C1
inactive: [1] 54.7% | [2] 72.3% | [3] 70.2% | [4] 45.4% | [5] 67.4% | [6] 31.8% | [7] 58.7% | [8] 53.5%

CC1SC(c2ccc(OCc3ccccc3)cc2)N(NC(=O)C(O)(c2ccccc2)c2ccccc2)C1=O (configuration not stated)
inactive: [1] 25.8% | [2] 92.9% | [3] 57.7% | [4] 69.7% | [5] 35.7% | [6] 39.6% | [7] 79.9% | [8] 34.2%

N#C/C(=C\c1ccc(Br)cc1)n1nnc2cc(F)c(F)cc21
active: [1] -1.87% | [3] 4.75%
inactive: [2] 22.2% | [4] 13.2% | [5] 14% | [6] 15.3% | [7] 40% | [8] 10.3%

N=C1C(c2nc(-c3ccc(Br)cc3)cs2)=C(O)CN1Cc1cccnc1
inactive: [1] 46.3% | [2] 39.9% | [3] 53.4% | [4] 81.5% | [5] 77.9% | [6] 21.4% | [7] 85.9% | [8] 61.7%

CC1=C([Se]CC(OC(=O)[C@@H](CO)NC(=O)OC(C)(C)C)C(=O)NC(C)(C)C)C(=O)c2ccccc2C1=O (some centres not stated)
active: [1] -54.1% | [2] -100% | [3] -82.4% | [4] -85.9% | [5] -72.6% | [6] -100% | [7] -89.9% | [8] -77.7%

NC[C@H](O)c1ccc(O)c(O)c1
inactive: [1] 110% | [2] 88.7% | [3] 109% | [4] 105% | [5] 110% | [6] 95.6% | [7] 102% | [8] 103%

COc1ccc(C2c3ccc4ccccc4c3Oc3nc(C)[nH]c(=O)c32)cc1 (configuration not stated)
inactive: [1] 92.2% | [2] 109% | [3] 42.4% | [4] 97.4% | [5] 96.1% | [6] 107% | [7] 103% | [8] 98.6%

CN1CCN(C(=O)c2c3c(n4ccccc24)C(=O)c2ncccc2C3=O)CC1
inactive: [1] 93.3% | [2] 57.3% | [3] 76.1% | [4] 37.6% | [5] 26.9% | [6] 44.1% | [7] 70.9% | [8] 65.4%

Fc1c[c-]c(-c2ccccn2)c(F)c1.[CH3-].[Pt+2].c1ccc(P(C[PH+](c2ccccc2)c2ccccc2)c2ccccc2)cc1
active: [1] -5.03% | [2] -28.1% | [3] -51.8% | [4] -63.5% | [5] 6.04% | [6] -66% | [7] -27.5% | [8] -40.6%
